# About 79,000 compounds went through this panel and 15% of them were active in at least one assay; those are over-represented in the sample as a whole. Calls of active or inactive are those of the source. Rule as the data show it: active = growth inhibition above about 70%; inactive = the rest. Residues, ends and D or L forms follow the SMILES beside them. *: point of attachment. Fmoc = O=C(OCC1c2ccccc2-c2ccccc21)*; Boc = CC(C)(C)OC(=O)*
# Assay: NCI Yeast Anticancer Drug Screen. Data for the rad52 strain (AID 147);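 also: 0% = growth of vehicle-treated control cultures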
# Conditions: S. cerevisiae rad52 mutant growth inhibition; at 100.0 µM; active compounds read high
# Outline: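 Measured: yeast growth inhibition. System: strain with a defined DNA damage repair alteration. Reference: vehicle-treated control cultures.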
row,Structure (SMILES),growth inhibition
1,O=C1c2ccccc2N2OC3(N4CCCC4)CCCCC3C12c1ccccc1 (configuration not stated),98% (active)
2,CC(C)OC(=O)NNc1cc(Cl)ccc1Cl,66% (inactive)
3,Cc1oc2ccccc2c(=O)c1Cn1nnc2ccccc21,56% (inactive)
4,CC1(C)OC(=O)C(=Cc2ccc([N+](=O)[O-])s2)C(=O)O1,98% (active)
5,CCN(CC)CCCNc1ccc([N+](=O)[O-])c2nc3ccc(OC)cc3c(NCCCN(CC)CC)c12,19% (inactive)
6,COc1cccc(/C=C2\S/C(=N/Nc3nc(-c4ccc([N+](=O)[O-])cc4)cs3)NC2=O)c1O,80% (active)
7,OC(Cc1cccc2ccccc12)CN1CCC(c2ccccc2)CC1 (configuration not stated),97% (active)
8,C1=CCN([B-](c2ccccc2)[C+]2CCCCC2)C=C1,98% (active)
9,O=[N+]([O-])c1cc[n+]([O-])c(Cl)c1,98% (active)
10,CCCNC(=O)OCc1c(COC(=O)NCCC)c(-c2ccc(Cl)c(Cl)c2)n2c1CCC2,58% (inactive)
11,CC1(C)CC(=O)C(C(=O)Nc2cccs2)=C(O)C1,99% (active)
12,O=C(NO)c1coc2ccccc2c1=O,9% (inactive)
13,COc1ccc(C(C)c2cc3c(cc2OCC(C)=O)OCO3)cc1 (configuration not stated),73% (active)
14,CCS(=O)(=O)Nc1ccc(Nc2c3ccccc3nc3ccccc23)c(OC)c1,93% (active)
15,O=S(=O)(c1ccccc1)N1CN2CN(C1)CN(S(=O)(=O)c1ccccc1)C2,-5% (inactive)
16,CC1=NN(C(=O)c2ccccc2O)C(=O)/C1=C/c1ccco1,96% (active)
17,O=C1C=C(Br)C(=O)c2ccccc21,99% (active)
18,C[N+](C)([O-])CCCNc1c2ccccc2nc2cccc([N+](=O)[O-])c12,96% (active)
19,Cc1cccc2c(NCCCN(C)C)c3c([N+](=O)[O-])ccc(C)c3nc12,97% (active)
20,OC1(c2ccccc2)C2CC=CC2C1(c1ccccc1)c1ccccc1 (configuration not stated),63% (inactive)
21,C[n+]1c(-c2ccc(/C=N/NC(=O)c3ccc(C(=O)N/N=C/c4ccc(-c5cn6ccccc6[n+]5C)cc4)cc3)cc2)cn2ccccc21,60% (inactive)
22,CCN(CC)CCC(=O)Nc1ccc2sc3ccccc3c(=O)c2n1,94% (active)
23,O=[N+]([O-])c1ccc2nc(=S)[nH]n2c1,65% (inactive)
24,O=C(c1ccccc1)[C@H]1Nc2ccc(Cl)cc2[C@H]2OCCC[C@@H]12,86% (active)
25,COc1cc([N+](=O)[O-])c2ncccc2c1Br,42% (inactive)
26,O=S(=O)(c1cccc(C(F)(F)F)c1)N1c2ccccc2-n2cccc2C1c1cccnc1 (configuration not stated),91% (active)
27,CC(C)(C)OC(=O)NCCCCC(NC(=O)C(Cc1c[nH]c2ccccc12)NC(=O)OCC1c2ccccc2-c2ccccc21)C(=O)O (configuration not stated) (Fmoc-Trp-Lys(Boc)-OH; configuration not given here),58% (inactive)

# Reference: PubChem BioAssay (NCI)
